Screening data: PubChem BioAssay, National Center for Advancing Translational Sciences (NCATS)
HP1b chromo inh: HTS for Inhibitors of HP1-beta Chromodomain Interactions with Methylated Histone Tails | Chromobox protein homolog 1 (Homo sapiens), P83916 | AlphaScreen HP1-beta / biotin-H3K9me3 peptide binding | Potency, µM (top dose mostly 114 µM), for inactives: at the highest dose activity change, negative = inhibition, hits mostly inhibitors | 390,000 compounds, 0.56% hits; note: nearly all actives have a fitted effect of over 70% in size
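AlphaScreen: HP1-beta (50 nM) preformed 30 min with biotin-H3(1-18)K9me3 peptide (50 nM) in PBS pH 7.4, 0.01% Tween-20. Compound added for 30 min at RT, then streptavidin donor/nickel chelate acceptor beads (10 ug/mL) for 30 min.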
G9a block: qHTS Assay for Inhibitors of Histone Lysine Methyltransferase G9a; Histone-lysine N-methyltransferase EHMT2 (Homo sapiens), Q96KQ7; G9a H3K9 monomethylation, AlphaScreen, 2 h; Potency, µM (doses to about 102 µM), without a hit: at the top dose activity, negative = inhibition, actives largely listed as inhibitors; 350,000 compounds, 8.8% hits; AID 504332, 2011; note: % is set by controls: 0 for no effect and ±100 for the full control effect; nearly all actives have a fitted effect of over 75% in size
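AlphaScreen detection with an anti-monomethyl H3K9 antibody quantified product after a 2 h room-temperature reaction containing 500 nM biotinylated H3K9 peptide, 20 µM SAM and 20 nM enzyme, which had been preincubated 15 min with compound.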
BAZ2B block: qHTS Assay for Inhibitors of BAZ2B. Bromodomain adjacent to zinc finger domain protein 2B (Homo sapiens), Q9UIF8. AlphaScreen BAZ2B-H3K14Ac peptide displacement. Potency, µM (top dose mostly 114 µM), without a hit: at the top dose activity change, negative = inhibition, usual class: inhibitors. 360,000 compounds, 4.4% hits; note: % is set by controls: 0 for no effect and ±100 for the full control effect; nearly all actives have a fitted effect of over 60% in size
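AlphaScreen displacement of biotin-H3(5-23)K14Ac peptide (50 nM final) from BAZ2B (50 nM final) in PBS pH 7.4, 0.01% Tween-20; complex preformed 30 min RT, then compounds (top 110 uM) 30 min RT, beads 20 min dark.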
Sfp inh: qHTS Assay for Inhibitors of Bacillus subtilis Sfp phosphopantetheinyl transferase (PPTase) | AID 1490, 2009 | Biochemical Sfp PPTase activity, qHTS | 4'-phosphopantetheinyl transferase ffp (Bacillus subtilis), Q9F4F7 | Potency, µM, for inactives: largest response in the series, negative = inhibition, actives largely listed as inhibitors | 310,000 compounds, 3.5% hits;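 note: the enzyme is Sfp with the accession as filed and its product quenches rhodamine fluorescence; 0% = enzyme reaction without inhibitor and -100% = no enzyme wells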
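Fluorescence-quenching assay with 15 nM Sfp, 5 uM rhodamine-CoA and 12.5 uM BHQ-2-labelled ybbR peptide in pH 7.6 Hepes/MgCl2 buffer. Enzyme was pre-incubated with compound for 15 min at room temperature. Rate was taken from the 30-min fluorescence change (525/598 nm).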
JMJD2A Tudor: qHTS Assay for Inhibitors of JMJD2A-Tudor Domain. Lysine-specific demethylase 4A (Homo sapiens), O75164. AlphaScreen JMJD2A-Tudor / H3K4me3 peptide binding. Potency, µM (series often up to 114 µM), for the others: at the top dose activity change, negative = inhibition, hits mostly inhibitors. 390,000 compounds, 4.4% hits. AID 504339, 2011; note: % is set by controls: 0 for no effect and ±100 for the full control effect; nearly all actives have a fitted effect of over 50% in size
Target sequence (O75164 whole entry, looked up, the tested form may be a part): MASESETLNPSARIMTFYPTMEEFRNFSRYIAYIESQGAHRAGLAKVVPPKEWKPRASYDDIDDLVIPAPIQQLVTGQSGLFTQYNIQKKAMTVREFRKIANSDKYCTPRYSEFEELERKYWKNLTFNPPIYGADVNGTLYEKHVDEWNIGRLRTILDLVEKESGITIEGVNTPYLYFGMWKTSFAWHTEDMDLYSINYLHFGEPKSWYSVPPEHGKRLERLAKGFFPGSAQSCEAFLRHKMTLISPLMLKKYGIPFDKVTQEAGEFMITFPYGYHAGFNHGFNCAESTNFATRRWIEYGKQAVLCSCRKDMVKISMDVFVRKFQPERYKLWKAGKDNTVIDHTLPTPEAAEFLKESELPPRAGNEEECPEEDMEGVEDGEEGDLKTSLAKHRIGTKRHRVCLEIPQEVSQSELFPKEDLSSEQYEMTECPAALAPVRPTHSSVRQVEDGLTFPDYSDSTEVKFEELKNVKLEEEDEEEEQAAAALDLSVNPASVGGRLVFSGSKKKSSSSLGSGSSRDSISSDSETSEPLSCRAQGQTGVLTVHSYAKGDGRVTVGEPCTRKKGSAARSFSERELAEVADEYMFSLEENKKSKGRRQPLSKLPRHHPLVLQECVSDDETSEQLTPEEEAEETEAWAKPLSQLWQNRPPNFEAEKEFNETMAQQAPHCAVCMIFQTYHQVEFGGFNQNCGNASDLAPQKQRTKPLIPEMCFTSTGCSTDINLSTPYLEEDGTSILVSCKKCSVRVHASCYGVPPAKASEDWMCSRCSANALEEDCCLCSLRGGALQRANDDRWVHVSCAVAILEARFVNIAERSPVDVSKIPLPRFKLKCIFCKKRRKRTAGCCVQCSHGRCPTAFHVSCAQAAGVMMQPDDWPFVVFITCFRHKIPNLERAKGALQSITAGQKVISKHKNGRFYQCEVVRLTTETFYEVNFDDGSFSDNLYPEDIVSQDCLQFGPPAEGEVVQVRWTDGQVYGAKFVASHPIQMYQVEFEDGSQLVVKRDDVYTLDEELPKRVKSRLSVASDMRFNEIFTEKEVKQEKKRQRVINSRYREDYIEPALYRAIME
PLK1 PBD inh: qHTS for Inhibitors of PLK1-PDB (polo-like kinase 1 - polo-box domain): Primary Screen; Serine/threonine-protein kinase PLK1 (Homo sapiens), P53350; Plk1 PBD binding of FITC phosphopeptide, fluorescence polarization; Potency, µM, inactives show max response, negative = inhibition, usual class: inhibitors; 360,000 compounds, 2.8% hits; note: series mostly up to about 57 µM; % is set by controls: 0 for no effect and ±100 for the full control effect; nearly all actives have a fitted effect of over 65% in size
* = called active by the depositor; [ ] = another dose, or the depositor's remark. The list is not random: actives were taken first. Their share in the collection is about 12%. Calls come from the whole dose curve; as a rule, active = well fitted curve in the direction sought with a large enough effect; inconclusive = small, poorly fitted or top-dose-only effect, or another doubt; inactive = no such curve, though single readings can be large; an effect the other way counts as inactive or inconclusive. Potency is the fitted concentration of half-maximal effect.

Screening COc1cc2nc(N(C)CCCNC(=O)[C@@H]3CCCO3)nc(N)c2cc1OC returned G9a block 11%[21.5 µM] and Sfp inh -21%.
COc1ccccc1-c1nc(S(=O)(=O)c2ccc(Cl)cc2)c(N2CCCCCC2)o1 was read as HP1b chromo inh -9%, G9a block inconclusive, BAZ2B block -24% and JMJD2A Tudor -27%.
Screening CC1CCN(CCCCOc2cccc(Br)c2)CC1 returned HP1b chromo inh inconclusive, G9a block 8.9µM*, BAZ2B block inconclusive, Sfp inh -43%, JMJD2A Tudor 1.8µM* and PLK1 PBD inh -5%.
For O=c1[nH]cnc2c1c(-c1ccccc1)cn2-c1ccc(Br)cc1 the results were HP1b chromo inh 2%, G9a block 5%[59 µM], BAZ2B block 1%, Sfp inh -4%, JMJD2A Tudor -4% and PLK1 PBD inh -13%.
`CN1CCN(C(=O)CSc2nnc(COc3ccc(Cl)cc3)o2)CC1` gave HP1b chromo inh 2%, G9a block 12%, BAZ2B block 8%, Sfp inh 8%, JMJD2A Tudor 5% and PLK1 PBD inh -4%.
`CSCC[C@H](NC(=O)OC(C)(C)C)c1nnc(SCC=C(C)C)o1` gave HP1b chromo inh 16%, G9a block 50µM*, BAZ2B block -4%, Sfp inh -1%, JMJD2A Tudor -27% and PLK1 PBD inh -2%.
For COc1ccc(-c2nnc(OCc3nc4ccccc4n3C)c3ccccc23)cc1 the results were HP1b chromo inh 3%, G9a block -1%[59 µM], BAZ2B block -35%, Sfp inh 3%, JMJD2A Tudor 50µM* and PLK1 PBD inh 19µM*.
For NC1=CC(=O)c2cccc3cccc1c23 the results were G9a block inconclusive, BAZ2B block inconclusive and Sfp inh 3.5µM*.
Screening COc1cccc(CN2CCNC(=O)C2CC(=O)NC2CCCC2)c1OC (configuration not stated) returned HP1b chromo inh 9%, G9a block 40µM*, BAZ2B block -16%, Sfp inh 9%, JMJD2A Tudor -24% and PLK1 PBD inh -14%.
For CCN(CC)C(=O)[C@H]1C[C@H](CC(=O)NC(C)(C)C)C(=O)N2CCc3c([nH]c4cc(-c5ccco5)ccc34)[C@]12C the results were HP1b chromo inh 3%, JMJD2A Tudor inconclusive and PLK1 PBD inh -8%.
CCS(=O)(=O)c1ncc(N(Cc2ccco2)Cc2sccc2C)c(C(=O)Nc2ccc(C)cc2C)n1 was read as HP1b chromo inh 49%, G9a block -7%[59 µM], BAZ2B block -26% and JMJD2A Tudor -17%.
For CCOc1ccc(/C(O)=C2/C(=O)C(=O)N(c3ccccn3)C2c2ccc(F)cc2)c(C)c1 (configuration not stated) the results were HP1b chromo inh -16%, G9a block 28µM*, BAZ2B block -10%, Sfp inh -11%, JMJD2A Tudor inconclusive and PLK1 PBD inh -9%.
`CCCCC1CCC(C(=O)N(CCOC)c2c(N)n(CC(C)C)c(=O)[nH]c2=O)CC1` (configuration not stated) gave HP1b chromo inh 23%, G9a block 37%[12.7 µM], BAZ2B block 4%, JMJD2A Tudor -11% and PLK1 PBD inh -3%.
Screening Cc1ccc(-n2cc(C(=O)OCc3ccc(F)c(F)c3)c3ccccc3c2=O)cc1 returned HP1b chromo inh 26%[57 µM], G9a block 7%[59 µM], BAZ2B block 7% and JMJD2A Tudor -6%.
O=C(Nc1cccnc1)c1sc(Nc2ccccc2F)nc1-c1ccccc1 was read as HP1b chromo inh 26%, G9a block -28%, BAZ2B block 7%, Sfp inh -6%, JMJD2A Tudor -13% and PLK1 PBD inh 0%.
Screening COC(=O)COc1ccc(C2C(C(=O)OC)=C(C)NC3=C2C(=O)c2ccccc23)cc1OC (configuration not stated) returned HP1b chromo inh inconclusive, G9a block 13µM*, BAZ2B block 25µM* and JMJD2A Tudor inconclusive.
Screening COC(=O)C1=C(C)N(Cc2ccccc2)C(=NCC(C)C)N[C@H]1c1cccc(C(F)(F)F)c1 returned HP1b chromo inh 13%, JMJD2A Tudor 35µM* and PLK1 PBD inh -4%.
`c1nc(NCCN2CCOCC2)c2c3c(sc2n1)CCCCC3` gave HP1b chromo inh 64%, G9a block inconclusive, BAZ2B block -5%, Sfp inh 9%, JMJD2A Tudor -8%[57.1 µM] and PLK1 PBD inh -18%.
For Cn1c(SCC(=O)NCc2cccs2)nnc1-c1cccs1 the results were HP1b chromo inh 62%, G9a block -3%[59 µM], BAZ2B block 4%, Sfp inh -4%, JMJD2A Tudor 5%[57.1 µM] and PLK1 PBD inh -6%.
`Cc1cccc(Cn2c(Cc3ccccc3)nc3ccccc32)c1` gave HP1b chromo inh 62%, G9a block 27%[59 µM], BAZ2B block 64%, Sfp inh 56µM*, JMJD2A Tudor 48% and PLK1 PBD inh -7%.
For Cc1nc2c(o1)C(=O)c1ccccc1C2=Nc1ccccc1 the results were HP1b chromo inh inconclusive, JMJD2A Tudor inconclusive and PLK1 PBD inh -7%.
For CCOC(=O)c1cnc(-c2ccccc2)nc1N1CCOCC1 the results were HP1b chromo inh 42%, G9a block 12%, BAZ2B block 5%, Sfp inh 16%, JMJD2A Tudor 16% and PLK1 PBD inh 2%.
`COc1ccccc1CNC(=O)c1ccccc1SCC(=O)NCc1ccco1` gave HP1b chromo inh 0%, G9a block 3.2µM*, BAZ2B block 8%, JMJD2A Tudor -34% and PLK1 PBD inh -19%.
Screening CC(NCC(O)COCc1ccc(Cl)cc1)c1ccccc1 (configuration not stated) returned HP1b chromo inh 32%, G9a block -9%[59 µM], BAZ2B block -1%, Sfp inh 20%, JMJD2A Tudor -13% and PLK1 PBD inh -8%.
`O=[N+]([O-])c1ccc(-c2n(-c3ccccn3)c3ccccc3[n+]2-c2ccccn2)cc1` gave HP1b chromo inh 3%, G9a block 50µM*, BAZ2B block inconclusive, Sfp inh 13%, JMJD2A Tudor inconclusive and PLK1 PBD inh -18%.
O=C1CN(C(=O)COC(=O)c2ccccc2Br)c2ccccc2N1 was read as HP1b chromo inh 8%, G9a block inconclusive, BAZ2B block -12%, JMJD2A Tudor -9% and PLK1 PBD inh -8%.
O=C(c1ccc(Cl)c(Cl)c1)N1CCC(=O)N([C@H](COCc2ccccc2)Cc2ccccc2)CC1 was read as PLK1 PBD inh -1%.
`Cc1ccccc1-c1nc(SCC(=O)NCc2ccc(F)cc2)c2c(=O)n(C)c(=O)n(C)c2n1` gave HP1b chromo inh 14%[57 µM], G9a block -4%[59 µM], BAZ2B block 7% and JMJD2A Tudor -6%.
For COc1ccc(NS(=O)(=O)c2cc(NC(=O)/C=C/c3cc(OC)ccc3OC)ccc2N2CCCCC2)cc1 the results were HP1b chromo inh 29%, G9a block 6%[59 µM], BAZ2B block -31%, Sfp inh 26%, JMJD2A Tudor -12% and PLK1 PBD inh 0%.
